Measured values from the supplement of paper PMC3334620.
Over roughly 33,000 sequences, “E-score (-0.5 to 0.5)” has its median near -0.041; the highest 2% begin near 0.37. What follows is part of a selection rich in the highest values, with near analogues and random picks from the rest.

The sequences below were run against T1, Ecm22 (UniProt Q05958) (assay: PBM E-score (8-mer binding enrichment) (E-score (-0.5 to 0.5)); higher = stronger / more preferred TF binding). Details: protein concentration: 200 nM; construct: GST-full length.
T1 sequence: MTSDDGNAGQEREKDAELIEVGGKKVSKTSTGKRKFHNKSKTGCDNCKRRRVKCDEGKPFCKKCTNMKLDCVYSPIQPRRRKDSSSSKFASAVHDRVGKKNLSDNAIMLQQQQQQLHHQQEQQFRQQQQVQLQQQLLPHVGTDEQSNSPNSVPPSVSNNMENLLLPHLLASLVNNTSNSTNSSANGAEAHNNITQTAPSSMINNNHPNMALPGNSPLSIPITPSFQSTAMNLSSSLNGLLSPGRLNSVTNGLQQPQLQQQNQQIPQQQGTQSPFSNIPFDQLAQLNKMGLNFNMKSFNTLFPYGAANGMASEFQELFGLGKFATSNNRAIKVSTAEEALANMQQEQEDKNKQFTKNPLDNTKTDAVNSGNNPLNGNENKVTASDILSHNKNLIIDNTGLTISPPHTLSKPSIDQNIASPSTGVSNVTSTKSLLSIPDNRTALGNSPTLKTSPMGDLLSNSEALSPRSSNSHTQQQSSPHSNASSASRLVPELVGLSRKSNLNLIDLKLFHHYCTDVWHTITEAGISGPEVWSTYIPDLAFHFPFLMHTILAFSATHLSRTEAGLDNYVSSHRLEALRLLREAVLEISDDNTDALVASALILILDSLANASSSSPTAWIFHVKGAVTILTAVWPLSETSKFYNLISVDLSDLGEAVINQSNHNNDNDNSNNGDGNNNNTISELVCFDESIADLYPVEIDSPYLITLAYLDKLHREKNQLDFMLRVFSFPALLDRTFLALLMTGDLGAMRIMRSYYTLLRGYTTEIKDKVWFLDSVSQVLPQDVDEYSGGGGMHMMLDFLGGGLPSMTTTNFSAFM
Outline: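 PURExpress in vitro transcription/translation supplied GST-tagged yeast transcription factors, either full-length or DNA-binding domain. Applied at about 100-200 nM to universal all-10-mer Agilent arrays double-stranded by primer extension, the bound protein was detected with fluorescent anti-GST. E-scores, modified Wilcoxon-Mann-Whitney statistics, were given by the Universal PBM Analysis Suite to ungapped eight-base words pooled with their reverse complements after masliner normalisation.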

Sequence	PBM E-score
TACGAGGA	0.466
CCGACCAA	0.105
ATGCACCG	-0.0745
ATATACGG	0.441
AGTACAAC	0.0262
CACGTACC	0.285
GAAGAGAC	0.0183
ACCGAGAT	0.178
CAAGACTC	-0.126
CACGACTC	0.0577
CGTACCAA	0.444
AGTTCCGA	0.226
ACCCTCGT	0.449
AGTACGGA	0.288
GCACGGAA	-0.094
CGCACGAA	0.175
GAGTTGAA	0.04
AACGTTCC	0.259
CAATTCGC	0.0698
GACGGAGC	-0.0469
CATACGCG	0.269
AGTATACG	0.433
CCGCGTAC	0.231
GAAGTCCC	-0.172
CAACGAAC	0.272

Sequence	PBM E-score
GCGAGTTA	0.191
CCCGTTCC	0.447
GATACGAC	0.464
AACGATGC	0.348
CACAACTC	0.144
AGCGTGGG	-0.0957
AAGCGTTA	0.00424
AATACGTA	0.228
ACGACAGT	0.382
ATTCAAGG	-0.157
AACGATAG	0.345
CGTCTCAC	0.0419
ACCGAGCC	0.245
TAACCCCA	-0.181
ACTTTACG	0.394
CGTCGTCA	0.0778
TCTCGTCA	0.0737
GTTAGGGA	0.0493
CCATTAGC	-0.0326
ATAAATTA	0.326
CGCGTAGA	0.107
CCTCGTAG	0.41
CGATCGTC	0.104
GGACGATA	-0.213
AGTACCAC	0.0416

Sequence	PBM E-score
CGTCGTTC	0.479
CCCGTTAA	0.256
CGCGCGGC	0.225
ACGACAAA	0.384
CTCGCATC	0.304
ACGACGGC	0.37
CCCGTAAC	0.189
AGCTGCGG	-0.00448
GGTTGTCA	-0.195
CAAGGTGC	-0.235
CGTATACG	0.489
CTTGCCGA	-0.0634
CCACCGGG	-0.108
AAGAACGT	0.101
GCTCGTGA	0.171
ACGAACGT	0.307
ACTAAACG	0.457
TCGTATCA	0.463
GGTACAAC	0.0714
CTCGCTCA	0.358
TCGTTTCA	0.396
ATATACCG	0.21
AGGTGCTG	-0.371
ACTTTCCA	-0.205
AAGGACAC	-0.168

Sequence	PBM E-score
GACCCGGA	-0.17
ACGTATAT	0.371
TAGAGCCA	-0.288
GGGAACGA	0.492
GCAGGTCC	0.0428
CACGTTAA	0.00208
GGAGTAAA	0.0078
CCGTTAGA	0.0314
CCCGTAAA	0.32
ATTCGGAC	0.163
TCCGTACA	0.379
AGTTCCAC	0.0665
GACGTCTA	-0.23
AACGTCGT	0.37
GACGTTCA	0.0272
AGAGAAGC	-0.0688
TAGAACGA	0.429
GAGAGCGC	-0.0803
AACATTCT	-0.0433
AATACGTG	0.15
AGAACGAT	0.342
CGGGTCTC	0.00746
AGCTGCCA	-0.171
AGACCGCA	-0.0494
CTAGAACA	-0.0457

Sequence	PBM E-score
TAAACAAA	0.114
CCGAGAAC	0.204
CGGACTGC	-0.0684
AACCGAGC	0.355
GGGTACGA	0.491
CATTGTCG	0.0896
AACTCGTG	0.228
ACCCCGGT	0.00636
CCCAACCA	0.0792
AAGGTGTA	-0.0872
CCGGTGGC	-0.135
GACGACGA	0.0563
AACGAGAA	0.424
ATCGTGTA	0.25
AGAAGACA	0.011
TCTGCTAA	-0.086
ACCTAGAG	-0.00033
CCTGTGTA	0.00294
AATGAGTC	-0.0397
AAAGCAGG	-0.203
CGGCTCAC	-0.0852
AACTGCAA	-0.138
AGTTTAGA	-0.186
CCAACCAA	-0.0915
ATAGCCCC	-0.223

Sequence	PBM E-score
GATTTGAC	0.202
CCCGTTTC	0.216
CTTCGTGA	0.209
AATAACAA	-0.0956
TACGTACA	0.328
ACTACTAG	-0.0821
CCATTCCA	-0.228
AGTATACA	0.0981
GTCGTAGA	0.4
CGATCTAC	0.184
GACGACAC	-0.0609
CACGTAGA	-0.0914
GACCTACA	-0.18
GAGCCACA	-0.0887
TCTGCTCA	-0.168
AATTTTGA	0.0335
AAACGAAA	0.449
CTCGTTAA	0.437
AAACGACA	0.467
ACTCGTCT	0.172
CAGGCCTA	-0.218
CTCGACCA	-0.0786
GACTCGAC	0.0219
ACGTACCA	0.306
TAAACGCA	0.292

Sequence	PBM E-score
CTCTAGAA	-0.201
AGCTACGC	0.141
CGTTCAAA	0.361
CCCGTAGG	-0.158
GGGTACAA	-0.0303
CCACCCGC	-0.0883
CCGAGGGC	0.203
CTCTCTAA	-0.232
CGCGTATA	0.403
CACCATGG	-0.173
AATCGTAG	0.211
ACAGAAGC	-0.0614
GGATCGGA	0.159
AACTGGGC	-0.0689
GGGTCGAA	-0.0301
CAGGAAGG	-0.357
ACCTTAAC	0.0365
ATCGTGGG	-0.0631
CGTTTCCC	0.261
GTTCGTAA	0.427
AATCCATT	0.0189
ACGAGATC	0.433
ACTCACCG	-0.0985
CCGAACGG	0.222
CCTTCGTA	0.453

Sequence	PBM E-score
AACGAGCT	0.445
AGGCTCCA	-0.369
CGCAACGA	0.448
AACGATAA	0.382
ACGAAACC	0.33
ACGAGGCA	0.401
TCGTAGCA	0.419
AAGTACGC	0.0885
GGTACCGA	0.103
AGTCAATG	-0.0767
CACGAGGC	0.171
CATACGGC	0.3
AGTCCCAG	-0.0584
CTAACGAA	0.219
CTGGCGAC	-0.209
CTGTTGCC	-0.265
AGAATTGC	-0.0838
GTACGGAC	0.372
CAACGAAG	0.277
GCAGGCCA	-0.00078
CGTCGTAA	0.446
ACGAAATC	0.285
ATGGACTG	-0.151
CCTCTCAA	-0.127
CCTTTCGA	0.142

Sequence	PBM E-score
TGAAGTCA	-0.133
ACCTACCG	-6e-05
GCGTTCAA	0.0639
ATAGGATC	-0.135
CCGAACCG	0.12
CACGTTCA	-0.131
GGTATACC	0.0922
CATCAGAG	-0.126
CTACGGCA	0.1
CCCTGATA	-0.194
GCGTAAAA	0.217
CCCGTACC	0.446
ACTCGCTC	0.354
GACGACAA	0.155
CGTTGAGC	0.0667
AACTCGTC	0.102
AGGTGAAC	0.0634
CTGTACGA	0.48
AACTCTTC	0.0679
GTGTATAA	-0.026
ATTATACC	0.104
AAGACGCG	-0.012
GCGGCACC	-0.0132
GCTCGTCC	-0.109
CCGTATGC	0.268

Sequence	PBM E-score
TAACGACA	0.352
GGGGCAGA	-0.0715
ACCGTAAG	0.212
ATGGTACG	0.443
AGATCGTC	-0.0821
CGCCGTTC	0.362
CTTGGACC	-0.134
ACGAGAAT	0.385
GCTCGCTA	0.31
TCTACGAA	0.312
AGGGTTAT	-0.0839
TCCGAAGA	0.0982
AGCTCGTG	0.182
AGACCACG	-0.221
GGCAACCA	-0.0847
ACCGTTTA	0.432
CAGGGCAA	-0.227
TAATACGA	0.437
TCACGACA	0.00255
GGTCGTGA	-0.0346
ACGAGAAC	0.4
ACCGTACG	0.385
CCACGAGG	0.00398
CTAGGGAC	-0.323
AGCCGGAT	-0.0402

Sequence	PBM E-score
GTTTACAA	0.19
CATATATC	0.0903
TCTATGCA	-0.148
AGTACGCC	-0.0213
ACGAGTTC	0.319
AGACGGCC	-0.223
AGCGAGCG	0.345
ACTCTACG	0.265
CCGAGGGA	-0.0341
CCGTTCCC	0.464
ACGTATAG	0.403
CGGTTCGC	0.151
AGTTACGG	0.138
GCCTCGGA	0.175
GGCGTTGA	-0.126
TAATCGCA	0.215
CATGAAAA	0.00915
GGATCGAA	0.251
CTGTGCCA	-0.185
CGTTCCAG	0.418
AGCCCAGG	-0.341
AGCATCAG	-0.0729
CCGTACGC	0.324
CCATACGA	0.462
CGTAAACG	0.444

Sequence	PBM E-score
GATTCGGA	0.171
AGCCTCTC	-0.117
AAACGAAC	0.454
CTGTCGTA	0.453
ATACGTAT	0.374
GCACGACA	0.114
ACATCGTG	0.0443
GCACGAGC	0.0624
AAGCTGCA	-0.0356
GACGCCCC	-0.0249
AGGCCTGA	-0.274
CTCGTTGA	0.277
AACGACAC	0.421
ATACGAAA	0.463
GCGAGCTA	0.248
AGGATTAG	-0.0677
ACGGAACT	0.157
CATACCCC	-0.0887
AGCGAGTG	0.324
GAGAACGA	0.422
CACCACAG	-0.132
GCCGTAGA	0.213
GTCTCGTA	0.461
AACCGAAT	0.284
CGTTCGGA	0.274

Sequence	PBM E-score
ACGGAACC	0.218
AACCGCGC	-0.0112
GTCGGTCA	0.258
ACTGTACC	-0.0754
ACGAGACG	0.394
AACGACTG	0.393
ACATGGGG	-0.282
GGTGCCAA	-0.179
GACGACGC	0.145
GTGTACGA	0.481
CCGACCGA	0.203
AACCTAGC	-0.09
TACGACTA	0.438
CAGAATCG	0.17
AGCTACGG	0.112
ACTTTGTG	0.118
CTTACGAA	0.391
CTGCTCTA	0.0645
ATCCGTAC	0.363
CTGTACAA	-0.0518
AAGAGTTC	0.00406
CCTATACC	-0.0658
ACGAGTAC	0.421
GAAGCAGA	-0.215
AAGTATCA	-0.115

Sequence	PBM E-score
CGTATGGA	0.383
AGCATACT	0.0121
GGTTCGAC	0.0422
CCGTACTA	0.341
CCTACGAA	0.192
CAATCGTA	0.389
CAATCGTG	-0.215
CAAACGAG	0.463
AGGACCAT	0.00977
AATCTGGA	-0.119
ACGCAAGG	-0.01
ACAGTTCC	-0.0566
CCTACCTC	-0.0998
TATATCGA	0.131
GGACGGAA	-0.0866
TCGTAAGA	0.407
GGCTACGA	0.424
AGGCTTGC	-0.219
ACCGTAGG	-0.172
